Test results as given in ChEMBL document CHEMBL4513216, “Probing the Open Global Health Chemical Diversity Library for Multistage-Active Starting Points for Next-Generation Antimalarials” (ACS Infect Dis, 2020).
Out of some 68,000 compounds screened, about 2,700 (4%) showed an effect of 50% or more. Shown is part of a subset that was picked to be rich in strong results.

The compounds below were run on Plasmodium berghei (assay: Screen against P. berghei liver stage (PbLuc), transformed with Luciferase, at 2uM). Conditions: tested at 2 uM.
Format: functional, HepG2

| SMILES | INHIBITION |
| --- | --- |
| C[C@H]1C[C@H]2CN(S(=O)(=O)c3ccc(F)cc3)CC[C@@H]2O1 | -21.77% |
| CC(O)CNC(=O)c1nc(Cc2c(Cl)cccc2Cl)no1 (centres undefined) | 20.71% |
| Cc1cc(N2CCC3(CCC(=O)N(CCO)C3)CC2)nc(N(C)C)n1 | 19.59% |
| Cc1n[nH]c2c1C(c1ccc(Cl)cc1)SCC(=O)N2 (centres undefined) | 47.85% |
| Cn1cnnc1SC1CCc2ccccc2NC1=O (centres undefined) | 21.31% |
| CN1CCCC1CCNC(=O)c1ccccc1-n1cnc(CN)c1 (centres undefined) | 22.95% |
| Cc1cc(C(=O)NCc2c(C)nn(C)c2C)nc(N2CCOCC2)n1 | -68.8% |
| O=C1COC2(CCN(Cc3cccs3)CC2)CN1c1ccsc1 | 55.7% |
| CC1(C)CN(CC(F)(F)F)CCN1CC(=O)NC1CCCC1 | 37.42% |
| Cn1ncc2c1C(COCC1CC1)CN(S(=O)(=O)C1CC1)C2 (centres undefined) | 3.63% |
| CCOc1ncccc1C(=O)N1CCCC(c2nccn2CCOC)C1 (centres undefined) | -32.59% |
| CCC(NC1CSCCSC1)c1ccc(S(C)(=O)=O)cc1 (centres undefined) | 9.51% |
| Cc1cc(-c2cnc(C)nc2CN(C)C(=O)c2cc(C3CC3)on2)on1 | 51.57% |
| Cn1ccnc1-c1nc(NC2CCCC2)ncc1-c1cccc(F)c1 | 14.3% |
| Cc1nc(CN2CCCC(N(C)Cc3nc(CC(C)C)no3)C2)no1 (centres undefined) | 23.86% |
| Cc1cc(CNCc2c(C(C)C)nn(C)c2N2CCOCC2)no1 | 22.16% |
| Cc1cnc(C(C)(C)NC(=O)NCc2ccc(C#N)cc2F)s1 | 16.79% |
| O=C(CSc1nnc[nH]1)NCc1cccs1 | 59.03% |
| CCc1nc2ccccc2c(=O)n1CC1(O)CCN(S(C)(=O)=O)CC1 | -37.18% |
| Cc1ccc2nnc(C(=O)NCCCn3cccn3)nc2c1 | -41.49% |
| COc1ccc(C(=O)NS(=O)(=O)c2cncc(Br)c2)cc1OC | -10.6% |
| Cc1ccc(C(=O)N2CCc3ncnc(C)c3CC2)o1 | 32.97% |
| O=C1Nc2ccccc2CC12CCCN2Cc1ccc(C(F)(F)F)cc1 (centres undefined) | -27.83% |
| CN1CCC(n2nc(Cc3cccs3)nc2-c2ccncc2)CC1 | 21.97% |
| Cc1csc(N2CCCN(C(=O)c3c(C)oc(C)c3C)CC2)n1 | -1.5% |
| CC(CNC(=O)c1ccc(Cl)cc1F)N1CCCC1 (centres undefined) | 9.57% |
| CC(=O)N1Cc2ccccc2C[C@H]1C(=O)N(C)CCc1ccccn1 | 8.73% |

| SMILES | INHIBITION |
| --- | --- |
| Cc1nn(CC(C)C)c(N(C)C)c1CNCc1ccnn1C | 9.97% |
| CCN(Cc1ccccc1)C(=O)CN1CCOC(Cn2cncn2)C1 (centres undefined) | 32.41% |
| CCN(Cc1cccc2c1OCO2)C(=O)NCCOC | 25.61% |
| COc1ccc(S(=O)(=O)NCCn2cnc(C)cc2=O)cc1C | 11.94% |
| CC(=O)Nc1nc(C(=O)N2CCCC(n3nc(C)cc3C)C2)cs1 (centres undefined) | -45.23% |
| Cc1ncsc1CCC(=O)NC1CCN(c2ncccc2C#N)CC1 | 51.81% |
| COc1cccc(OCCNCc2c(C)nn(C)c2N(C)C)c1 | -14.3% |
| Cc1cnc(NC2CCc3c(ccc(=O)n3C)C2)nc1 (centres undefined) | 58.93% |
| O[C@@H]1CCN(CC2CC2)[C@H]1Cc1ccccc1 | -17.26% |
| Cn1c(=O)oc2ccc(Nc3ncc(C#N)cc3Cl)cc21 | -4.24% |
| CS(=O)(=O)N[C@@H]1CN(Cc2ccccc2)C[C@@H]2CCCO[C@@H]21 | 14.39% |
| O=C(O)C1(n2ccc(-c3ccco3)n2)CCN(Cc2cccnc2)CC1 | -30.35% |
| Cc1cncc(Oc2ccc(CN)cc2)n1 | 32.31% |
| O=C(Cc1csc(-c2ccco2)n1)N1CCSCC1 | 50.76% |
| CC(C)(C)c1coc([C@@H]2COCCN2Cc2ccccc2)n1 | 18.4% |
| Cc1nnc(CN(Cc2ccc(Cl)c(Cl)c2)C2CC2)o1 | 50.59% |
| CCCc1cc(NCCC2CCCOC2)n2nccc2n1 (centres undefined) | 50.41% |
| COc1ccc(C2=CCN(C(=O)C3CCS(=O)(=O)C3)CC2)cc1 (centres undefined) | -7.13% |
| COc1cc(C(=O)NS(=O)(=O)c2cccc(C#N)c2)cc(OC)c1Br | 41.76% |
| O=C1O[C@@H]2CN(c3ncccn3)C[C@@H]2N1CCCc1ccc(F)cc1 | 17.48% |
| Cc1cccc2nc(CNC(=O)N3CCC(OCC4CC4)CC3)cn12 | 38.2% |
| O=C(CC1CCN(c2cccnn2)CC1)Nc1cccnc1 | 50.17% |
| Cc1cncc(C(=O)N2Cc3ccccc3C3(CCN(C)CC3)C2)c1 | 5.28% |
| Cc1nn(CCO)c(C)c1CN1CCN(C2CCCCC2)C(=O)C1 | 57.21% |
| O=C(NC1CC1)[C@@]12CCO[C@@H]1CCN(Cc1ccc3c(c1)OCO3)C2 | -14.64% |
| O=C(c1cccc(S(=O)(=O)NCCc2ccccn2)c1)N1CCOCC1 | 6.84% |
| CC(C)c1ncc(CN2C[C@@H](CN3CCC(O)CC3)[C@@H](CO)C2)cn1 | -142.15% |
